Reference: the supplement of paper PMC13380429

Tests used:
[1] = test system: Vero E6 infected with SARS-CoV-2; test: morphology score (similarity to uninfected cells); higher = more like uninfected cells; conditions: 24 h
[2] = test system: Vero E6 infected with SARS-CoV-2; test: SARS-CoV-2 infection rate relative to infected DMSO; higher = more infection, active = 60 or less; conditions: 24 h

Question: `CCOC(=O)CCNc1cc(N2CCc3ccccc3CC2)nc(-c2ccccn2)n1` (0.833333 µM) was tested. Which morphology score [1] did it give?
Answer: -0.0369

Question: And the SARS-CoV-2 infection rate [2]?
Answer: 116% (inactive)

Question: For `CC(=O)Nc1ccc(OC[C@](C)(O)C(=O)Nc2ccc([N+](=O)[O-])c(C(F)(F)F)c2)cc1` [andarine] (10 µM), which morphology score [1] is on record?
Answer: -0.0126

Question: What about the SARS-CoV-2 infection rate [2] of the same molecule?
Answer: 116% (inactive)

Question: How did the morphology score [1] turn out when `CC(C)(O)CC[C@@H](O)[C@](C)(O)[C@H]1CC[C@@]2(O)C3=CC(=O)[C@@H]4C[C@@H](O)[C@@H](O)C[C@]4(C)[C@H]3CC[C@]12C` [20-hydroxyecdysone] (10 µM) was run?
Answer: 0.0401

Question: What about the SARS-CoV-2 infection rate [2] of the same molecule?
Answer: 108% (inactive)

Question: With `N#Cc1cc(F)cc(-c2nc(-c3ccc(F)cn3)no2)c1` (10 µM) as the molecule, how does the morphology score [1] read?
Answer: 0.136

Question: And the SARS-CoV-2 infection rate [2]?
Answer: 89% (inactive)

Question: `C=C1C(=O)O[C@@H]2C[C@@]3(C)CCC[C@H](C)C3=C[C@H]12` [alantolactone] (10 µM) was tested. Which morphology score [1] did it give?
Answer: 0.304

Question: And the SARS-CoV-2 infection rate [2]?
Answer: 32% (active)

Question: With `NC(=S)N/N=C/c1coc2ccccc2c1=O.[Cl][Cu][Cl]` (10 µM) as the molecule, how does the morphology score [1] read?
Answer: -0.124

Question: What about the SARS-CoV-2 infection rate [2] of the same molecule?
Answer: 110% (inactive)

Question: What does the source list for `c1ccc(C(O[C@@H]2CCCN(CCc3ccc4c(c3)OCO4)C2)c2ccccc2)cc1` [zamifenacin] (10 µM)?
Answer: morphology score [1]: 0.152; SARS-CoV-2 infection rate [2]: 96% (inactive)

Question: Which results are given for `CCOC(=O)[C@@H](C)Oc1cccc2c(=O)n(CC(=O)Nc3ccc4c(c3)OCCO4)ccc12` (10 µM)?
Answer: morphology score [1]: -0.204; SARS-CoV-2 infection rate [2]: 108% (inactive)

Question: Which results are given for `CCC(C)SSc1ncc[nH]1` (stereo not given) (10 µM)?
Answer: morphology score [1]: -0.172; SARS-CoV-2 infection rate [2]: 95% (inactive)

Question: For `COc1cc(NC(=O)c2cccc(-n3cc(NC(=O)Nc4cccc(C)c4)cn3)c2)cc(OC)c1OC` (10 µM), which morphology score [1] is on record?
Answer: -0.0791

Question: What about the SARS-CoV-2 infection rate [2] of the same molecule?
Answer: 104% (inactive)
